# Screens (PubChem)
# The list is not random: actives were taken first. Their share in the collection is about 14%.
# USP30 block: inhibitors of human USP30 deubiquitinase; 47,000 compounds, 5.3% hits; Q70CQ3; AID 1645860; purified USP30, Ub-rhodamine cleavage fluorescence; inhibition, % at 25 µM
# USP17 block: inhibitors of human USP17 deubiquitinase; 47,000 compounds, 6.5% hits; purified USP17, Ub-rhodamine cleavage fluorescence, 3 h; inhibition, % at 50 µM; A8MUK1
# USP10 block: blocks human USP10 ubiquitin-rhodamine cleavage; Q14694; purified USP10, Ub-rhodamine fluorescence, 60 min; inhibition, % at 20 µM; 47,000 compounds, 1.1% hits; AID 1645856
# USP28 block: human USP28 deubiquitinase inhibition | Q96RU2 | purified USP28, Ub-rhodamine cleavage fluorescence, 30 min | inhibition, % at 25 µM | 47,000 compounds, 3% hits
# Target sequence (Q96RU2 whole entry, looked up): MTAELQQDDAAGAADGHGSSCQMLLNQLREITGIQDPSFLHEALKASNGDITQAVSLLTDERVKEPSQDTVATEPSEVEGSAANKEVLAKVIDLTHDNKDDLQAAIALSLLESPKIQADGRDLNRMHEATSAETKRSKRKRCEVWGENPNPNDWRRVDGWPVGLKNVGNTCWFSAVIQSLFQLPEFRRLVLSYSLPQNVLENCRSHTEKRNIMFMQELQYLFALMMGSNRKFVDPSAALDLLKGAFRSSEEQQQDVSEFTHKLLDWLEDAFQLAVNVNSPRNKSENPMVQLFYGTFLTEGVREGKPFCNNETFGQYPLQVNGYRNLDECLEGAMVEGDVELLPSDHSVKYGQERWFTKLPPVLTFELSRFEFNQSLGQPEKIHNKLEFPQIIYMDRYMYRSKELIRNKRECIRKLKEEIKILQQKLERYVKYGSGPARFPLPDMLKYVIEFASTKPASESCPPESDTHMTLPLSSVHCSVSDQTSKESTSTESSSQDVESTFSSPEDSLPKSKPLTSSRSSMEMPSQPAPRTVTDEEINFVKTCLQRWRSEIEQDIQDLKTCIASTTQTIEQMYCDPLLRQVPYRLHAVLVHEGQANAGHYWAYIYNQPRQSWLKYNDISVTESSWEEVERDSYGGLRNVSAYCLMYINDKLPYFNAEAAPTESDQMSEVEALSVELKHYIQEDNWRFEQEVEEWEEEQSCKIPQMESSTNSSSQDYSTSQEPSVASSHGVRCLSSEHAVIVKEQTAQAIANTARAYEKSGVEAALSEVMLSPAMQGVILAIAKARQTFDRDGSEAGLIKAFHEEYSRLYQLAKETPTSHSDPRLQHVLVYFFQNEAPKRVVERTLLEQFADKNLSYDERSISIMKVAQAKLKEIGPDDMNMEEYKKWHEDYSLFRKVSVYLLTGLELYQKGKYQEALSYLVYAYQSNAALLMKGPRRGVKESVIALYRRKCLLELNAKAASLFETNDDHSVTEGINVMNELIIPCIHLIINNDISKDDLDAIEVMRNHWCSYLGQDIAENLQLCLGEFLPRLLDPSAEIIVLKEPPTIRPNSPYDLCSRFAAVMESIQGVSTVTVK
# USP8 inh: inhibitors of human USP8 deubiquitinase. purified USP8, Ub-rhodamine cleavage fluorescence, 30 min. AID 1645853. 47,000 compounds, 4.2% hits. inhibition, % at 20 µM
# Hits are given with their value; . = inactive; / = not tested or not shown. No stated cut-off is given here; in the data, active means inhibition above about 30%; inactive means the rest.
SMILES,USP30 block,USP17 block,USP10 block,USP28 block,USP8 inh
Cc1ccc(-c2nc3nc(C)cc(N4CCC(C)CC4)n3n2)cc1,/,55.7,.,/,.
COc1ccc2c(=O)c3c(oc2c1)C(=O)N(CCN1CCOCC1)C3c1ccc(F)cc1 (centres undefined),.,.,.,.,.
CCc1ccc(NC(=O)C(C)Nc2ccccc2NCCc2ccccc2)cc1 (centres undefined),.,.,.,.,64.1
O=C(CSc1n[nH]c(-c2ccncc2)n1)Nc1ccc(F)cc1,.,.,.,.,.
CN1C(=O)COc2ccccc2CCCC[C@@H]2[C@H]1CCCN2C(=O)c1cccnn1,.,.,.,.,.
O=C(Cn1c(=O)n(Cc2ccc3c(c2)OCO3)c(=O)c2ccccc21)NCC1CCCO1 (centres undefined),.,.,.,.,.
COc1ccc(NC(=O)C2CCN(C3=NS(=O)(=O)c4ccccc43)CC2)cc1,41,43,.,.,.
COc1ccccc1NC(=O)CSc1nc(C)nc2c1oc1ccccc12,35.2,.,.,.,.
NCCCC(N)CC(=O)NCCCC(N)CC(=O)NCCCC(N)CC(=O)NCCCC(N)CC(=O)NCCCC(N)CC(=O)NCCCC(N)CC(=O)NC1C(NC2=N[C@@H]3C(=O)NC[C@@H](O)[C@H]3N2)OC(CO)C(OC(N)=O)C1O (some centres undefined),32.1,.,.,.,.
Cc1cc(NCC(=O)Nc2ccc(Cl)cc2)n2nc(-c3cccnc3)nc2n1,38,.,.,.,.
CCN(CC)C(=O)C1Cn2ccnc2C2(CCN(C(=O)C3CCC3)CC2)O1 (centres undefined),.,.,.,.,.
CN=C(N)NCCC/C=C/CCCC(C)CC(C)C1OC(=O)/C=C/C(C)C(O)CC(O)C(C)C(O)CCC(C)C(O)CC2(O)OC(CC(OC(=O)CC(=O)O)CC(O)CC(O)C(C)C(O)/C=C/C1C)CC(O)C2O (centres undefined),.,.,.,53,.
Cc1cccc2nc(C(=O)N3CC(C(=O)N4CCOCC4)Oc4ccccc43)cn12 (centres undefined),.,.,.,.,.
Cc1nc(-c2ccccc2)n(Cc2ccccc2)c(=O)c1CCO,/,.,.,/,.
COc1ccc(NC(=O)Cc2csc(NC(=O)c3ccco3)n2)cc1Cl,.,49.1,.,.,.
CC(C)Oc1ccc(C(=O)OCC(=O)Nc2ccc(Oc3ccccc3)cc2)cc1,.,.,.,.,.
COc1ccc(NC(=O)CSc2nc(C)nc3c2oc2ccccc23)c(OC)c1,.,.,.,.,.
Cc1c(C(=O)N(C)c2nc3c(s2)CCc2occc2-3)oc2ccccc12,66.4,79.1,.,39.9,48.1
COC(=O)c1sccc1OCC(=O)c1sc(-c2ccccc2)nc1C,.,.,.,.,.
O=C1CC(c2cccnc2)c2sc(C(=O)O)c(-c3ccc(Cl)cc3)c2N1 (centres undefined),.,.,.,.,.
CC(=O)Nc1ccc(S(=O)(=O)N2CCC(CC(=O)NCc3ccc(F)cc3)CC2)cc1,.,.,.,.,.
Cc1cc(=O)n(CC(=O)NCC2CCCO2)c2c1c(C)nn2-c1ccccc1 (centres undefined),.,.,.,.,.
Cc1nc2nc(C(c3ccccc3)c3ccccc3)[nH]n2c(=O)c1Cc1ccccc1,.,45,34,.,.
Cc1nn(-c2ccccc2)c2[nH]c(=O)c(CNC(C)c3cccs3)cc12 (centres undefined),.,.,.,.,30
COc1ccc2c(c1)C(=O)N(CCc1ccc(S(=O)(=O)NC(=O)NC3CCCCC3)cc1)C(=O)C2(C)C,46.7,.,.,.,.
SMILES,USP30 block,USP17 block,USP10 block,USP28 block,USP8 inh
C=C1OC(=O)[C@]2(C1O)[C@H](O)C(=O)C=C[C@@H]2C (some centres undefined),.,.,.,.,.
Cn1c(=O)c(C(=O)CN2CCN(c3ccc(O)cc3)CC2)c(N)n(Cc2ccccc2)c1=O,.,59,.,.,67
Cc1cc(=O)[nH]c(C2CN(C(=O)CN3CCCCCC3=O)CCO2)n1 (centres undefined),.,.,.,.,.
N#Cc1ccccc1Cn1c(=O)n(CCC(=O)N2CC=C(c3ccccc3)CC2)c(=O)c2ccccc21,.,.,.,.,.
CCc1cc(=O)n(CC(=O)N2CCCc3ccccc32)c(N)n1,.,.,.,.,.
CCOc1ccc(/C=C/C(=O)Nc2nnc(C)s2)cc1,.,31,.,.,.
CN(Cc1ccccc1)C(=O)C1CCCN(S(=O)(=O)c2ccc3c(c2)NC(=O)CO3)C1 (centres undefined),.,.,.,.,.
Cc1cnc(C(=O)N2CC[C@H]3NC(=O)c4ccccc4OCC/C=C/C[C@H]3C2)cn1,.,.,.,.,.
COc1cc(NC(=O)CSc2ncnc3scc(-c4ccccc4)c23)c(C(=O)O)cc1OC,.,.,30.1,.,.
CC(=O)Nc1ccc(S(=O)(=O)N2CCC(C(=O)NCCc3ccc(Cl)cc3)CC2)cc1,34,.,.,.,.
CC1(C)CC(=O)c2ccc(OCc3ccc([N+](=O)[O-])cc3)cc2O1,.,.,.,35.7,.
O=C(CSc1nnc(Cc2ccccc2)o1)N1CCc2ccccc21,.,41.7,.,.,.
Cc1nn(-c2ccc(Cl)cc2)c2[nH]c(=O)c(CNCc3cccs3)cc12,.,.,.,.,77
CN(C)c1nc(NCc2ccccc2)nc(Oc2ccc(=O)[nH]n2)n1,31,.,.,33,.
Cc1c(C(=O)Nc2ccc3c(c2)N(C)C(=O)CO3)oc2ccc(F)cc12,.,.,.,.,.
O=C1CC(c2ccco2)Cc2[nH]c(=O)c(-c3nc(-c4ccc(Cl)cc4)cs3)cc21 (centres undefined),.,.,.,.,34
O=C(c1ccccc1)N1C[C@H]2CCN(S(=O)(=O)c3ccc4ccccc4c3)C[C@H]21,.,.,.,.,.
COC(=O)c1ccc(NC(=O)CSc2nc3ncc(Cl)cc3[nH]2)cc1,.,.,.,.,.
CC1(C)CC(=O)C2=C(C1)Nc1ccccc1N(C(=O)c1ccccc1)C2c1c(F)cccc1Cl (centres undefined),.,.,.,.,.
Cc1cc(NC(=O)Cn2c(=O)n(CCCCC(=O)NCc3ccco3)c(=O)c3ccccc32)ccc1Br,.,64,60,.,84
CCc1csc(-c2cn(CC(=O)Nc3cccc(C)c3C)cn2)n1,57.8,50.9,.,.,.
COc1ccc2c(c1)c1nc(C)sc1n2CCN1CCOCC1,.,.,.,.,42.7
CCC(C)[C@H](NS(=O)(=O)c1ccc(C)cc1)C(=O)N1CCC(C(=O)N[C@@H](Cc2ccc(O)cc2)C(=O)O)CC1 (some centres undefined),.,.,.,.,.
CC1(C)CC(=O)C2=C(C1)Nc1ccccc1N(C(=O)C(F)(F)F)C2c1cccs1 (centres undefined),.,64,.,.,89
CCn1cc(-c2cc(C(=O)Nc3cnn(Cc4cccc(F)c4)c3)c3ccccc3n2)cn1,.,63,.,.,.
COc1ccc(C2CC(=O)N(Cc3ccc(F)cc3)C(=O)C2)cc1OC,.,47,.,.,.
O=C1COc2ccc(Cl)cc2CN1Cc1ccccc1F,.,.,.,.,.
Cc1noc(-c2ccc(-n3cnc(C(=O)NCc4ccccc4C)c3)nc2)n1,.,.,.,.,.
